# An excerpt weighted towards active compounds, which were near 2.7% of everything screened.
# proKLK7 act: proKLK7 (human) activation, primary screen; activation, % at 7 µM; P49862; hit rate 0.9% among 370,000; AID 652039; purified proKLK7, EDANS-DABCYL substrate fluorescence; 100% is mature enzyme control, 0% vehicle;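 active = activation above the mean of all tested compounds plus 3 SD, computed per campaign excluding outliers beyond control limits, cut at about 13% in these data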
# FAS-TE inh: blocks the thioesterase domain of human fatty acid synthase; AID 602261; P49327; recombinant FAS-TE, OMFH fluorogenic substrate, fluorescence endpoint; hit rate 0.67% among 360,000; inhibition, % at 15 µM;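 active = compounds whose normalised, plate-corrected inhibition of enzyme fluorescence in the single-dose primary screen is 50% or more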;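 note: 0% = DMSO with enzyme and 100% = substrate without enzyme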
# Target sequence (P49327 whole entry, looked up, the tested form may be a part): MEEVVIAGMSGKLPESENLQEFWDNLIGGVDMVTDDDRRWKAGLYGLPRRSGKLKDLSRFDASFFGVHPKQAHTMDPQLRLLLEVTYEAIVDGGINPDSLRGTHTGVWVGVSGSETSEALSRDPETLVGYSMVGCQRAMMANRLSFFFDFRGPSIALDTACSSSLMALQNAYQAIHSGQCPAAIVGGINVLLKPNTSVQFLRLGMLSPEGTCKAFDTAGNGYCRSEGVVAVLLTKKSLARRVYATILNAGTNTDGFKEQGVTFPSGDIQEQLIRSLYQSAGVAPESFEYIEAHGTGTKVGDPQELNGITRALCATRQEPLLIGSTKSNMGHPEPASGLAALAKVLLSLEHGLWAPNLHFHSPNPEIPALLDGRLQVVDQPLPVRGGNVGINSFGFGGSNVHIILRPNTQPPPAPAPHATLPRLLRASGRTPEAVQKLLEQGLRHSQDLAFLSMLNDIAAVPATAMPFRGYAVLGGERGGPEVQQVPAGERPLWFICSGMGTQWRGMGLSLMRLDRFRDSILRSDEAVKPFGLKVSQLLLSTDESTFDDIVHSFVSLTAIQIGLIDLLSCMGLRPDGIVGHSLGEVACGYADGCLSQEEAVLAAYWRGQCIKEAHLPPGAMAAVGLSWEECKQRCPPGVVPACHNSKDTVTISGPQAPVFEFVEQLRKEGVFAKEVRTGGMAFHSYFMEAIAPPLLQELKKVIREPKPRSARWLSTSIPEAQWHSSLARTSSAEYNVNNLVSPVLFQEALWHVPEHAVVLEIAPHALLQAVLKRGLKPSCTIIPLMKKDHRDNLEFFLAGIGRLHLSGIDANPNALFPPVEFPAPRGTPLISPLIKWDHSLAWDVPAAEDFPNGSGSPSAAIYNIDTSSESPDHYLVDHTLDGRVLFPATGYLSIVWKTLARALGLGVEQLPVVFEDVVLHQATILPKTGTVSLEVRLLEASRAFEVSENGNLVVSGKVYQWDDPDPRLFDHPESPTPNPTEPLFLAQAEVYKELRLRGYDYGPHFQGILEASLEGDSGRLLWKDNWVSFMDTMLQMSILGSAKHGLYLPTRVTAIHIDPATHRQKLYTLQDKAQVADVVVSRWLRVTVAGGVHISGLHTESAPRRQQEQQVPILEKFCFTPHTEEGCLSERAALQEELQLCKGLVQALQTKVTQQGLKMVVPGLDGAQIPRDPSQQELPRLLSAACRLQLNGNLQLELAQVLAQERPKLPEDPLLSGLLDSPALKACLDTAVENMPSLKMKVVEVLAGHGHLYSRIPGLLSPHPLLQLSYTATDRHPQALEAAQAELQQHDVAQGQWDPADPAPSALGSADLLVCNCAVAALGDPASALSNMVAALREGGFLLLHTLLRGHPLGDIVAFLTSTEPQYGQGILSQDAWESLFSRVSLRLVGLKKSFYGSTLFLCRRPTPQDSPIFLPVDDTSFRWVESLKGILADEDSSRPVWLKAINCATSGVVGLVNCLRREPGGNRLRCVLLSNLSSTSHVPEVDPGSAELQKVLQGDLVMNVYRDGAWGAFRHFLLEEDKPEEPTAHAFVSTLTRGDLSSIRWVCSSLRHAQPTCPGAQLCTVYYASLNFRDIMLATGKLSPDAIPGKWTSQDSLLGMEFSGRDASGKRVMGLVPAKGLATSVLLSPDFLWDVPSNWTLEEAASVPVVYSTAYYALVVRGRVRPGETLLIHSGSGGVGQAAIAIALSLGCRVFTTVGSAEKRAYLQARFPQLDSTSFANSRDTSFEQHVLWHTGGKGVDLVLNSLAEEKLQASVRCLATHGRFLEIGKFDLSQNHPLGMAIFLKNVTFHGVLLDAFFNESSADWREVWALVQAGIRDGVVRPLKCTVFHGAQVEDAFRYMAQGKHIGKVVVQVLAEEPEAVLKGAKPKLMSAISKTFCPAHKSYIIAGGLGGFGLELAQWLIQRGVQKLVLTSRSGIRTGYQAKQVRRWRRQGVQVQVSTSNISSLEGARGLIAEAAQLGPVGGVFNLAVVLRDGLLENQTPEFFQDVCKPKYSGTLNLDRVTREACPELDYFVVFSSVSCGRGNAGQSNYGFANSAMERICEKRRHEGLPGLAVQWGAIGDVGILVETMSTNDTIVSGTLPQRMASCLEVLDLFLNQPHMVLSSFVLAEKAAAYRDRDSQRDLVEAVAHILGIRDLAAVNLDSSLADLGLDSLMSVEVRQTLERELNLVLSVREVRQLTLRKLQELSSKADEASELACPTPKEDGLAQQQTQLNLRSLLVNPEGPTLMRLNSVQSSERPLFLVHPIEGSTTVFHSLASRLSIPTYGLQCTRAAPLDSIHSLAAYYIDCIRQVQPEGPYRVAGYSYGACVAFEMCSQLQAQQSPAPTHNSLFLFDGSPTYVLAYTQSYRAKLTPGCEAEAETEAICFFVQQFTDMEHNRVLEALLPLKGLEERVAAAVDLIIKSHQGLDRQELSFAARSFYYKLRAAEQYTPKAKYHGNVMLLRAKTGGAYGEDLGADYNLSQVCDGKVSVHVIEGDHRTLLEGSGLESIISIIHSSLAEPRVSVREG
# Neddyl block: inhibitors of human cullin neddylation | TR-FRET cullin neddylation, biochemical | calls only at 25 µM | hit rate 0.58% among 360,000 | AID 651699; in the data active = inhibition above about 36%
# PfG6PD inh: PfG6PD (Plasmodium falciparum) enzyme inhibition; PfGluPho enzyme, NADPH resazurin-diaphorase fluorescence; inhibition, % at 20 µM; hit rate 0.78% among 350,000;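 active = inhibition reaching at least a set limit at 20 µM in the primary screen, cut at about 59% in these data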;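 note: 0% = DMSO wells with substrate and 100% = DMSO wells lacking glucose-6-phosphate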
# proKLK7 act conf: confirmation of human kallikrein-7 zymogen activators | shares compounds with proKLK7 act | purified proKLK7, EDANS-DABCYL substrate fluorescence; scaled: vehicle 0, mature enzyme 100 | activation, % at 7 µM | hit rate 68% among 3,200 | AID 686949;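 active = activation, as change over the incubation, above the mean of all tested compounds plus 3 SD, cut at about 13% in these data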
# EDANS interfere: counter-screen for kallikrein-7 activators: EDANS-DABCYL optical interference. hit rate 80% among 3,200. activation, % at 7 µM. shares compounds with proKLK7 act. EDANS-DABCYL substrate fluorescence interference, no enzyme, 4 h; solvent 0%, active enzyme control 100%;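 active = activation above the all-compound mean plus 3 SD, ignoring values outside control-based bounds, cut at about 4.8% in these data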;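 note: value is the 4 h activation minus the activation read at time zero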
# EDANS interf: counter-screen for kallikrein-7 activators: EDANS-DABCYL interference, dose response | shares compounds with proKLK7 act | EDANS-DABCYL peptide fluorescence interference, no enzyme | EC50, µM | hit rate 20% among 250 | AID 720493;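 active = compounds that raise the fluorescence signal in this interference counterscreen, with EC50 at or below 10 µM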;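 note: intact quenched peptide substrate alone read at 355 nm excitation and 520 nm emission; signal is fluorescence gain from T0 to T4 after four hours at room temperature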
# An asterisk follows results filed as active; i = inactive; / = no result shown.
SMILES,proKLK7 act,FAS-TE inh,Neddyl block,PfG6PD inh,proKLK7 act conf,EDANS interfere,others
COc1ccccc1NS(=O)(=O)c1cc(NC(=O)C(C)(C)C)ccc1N1CCOCC1,0,5,i,2,/,/,
COc1ccc(CCN(C)c2ccc(S(=O)(=O)N3CCCC3)cn2)cc1OC,0,3,i,-4,/,/,
COc1ccc2cc(C3=CCCCC3)ncc2c1,19*,5,/,40,7,5.3*,
COc1cc(C2C3=C(CC(C)(C)CC3=O)Nc3c2c(=O)[nH]c(=O)n3Cc2ccccc2)ccc1O (stereo unspecified),-28,-8,i,27,/,/,
O=C(Nc1nc(-c2ccccc2)cs1)c1ccc(S(=O)(=O)N2CCc3ccccc32)cc1,14*,18,i,5,0,-2,
COc1ccc(-n2c(O)c(/C=N/NS(=O)(=O)c3ccc(C)c([N+](=O)[O-])c3)c3ccccc3c2=O)cc1OC,15*,2,i,27,41*,44*,
CCOCCCNc1nc2nc3ccc(C)cn3c(=O)c2cc1C(=O)NCC1CCCO1 (stereo unspecified),55*,-4,i,8,16*,26*,
O=C1c2ccccc2NC(c2cccs2)N1NS(=O)(=O)c1ccccc1 (stereo unspecified),36*,-1,/,-1,5,4.5*,
COCCNc1oc(-c2ccc(C)cc2)nc1C#N,3,-4,/,-18,/,/,
C=CCNc1sc(C(=O)c2ccc(C)cc2)c(N)c1C#N,186*,-2,i,8,22*,15*,EDANS interf=>70
CNC(=O)CN1C(=O)c2cccc3cccc1c23,3,-3,i,-6,/,/,
CC(C)C[C@@H](CN1CCC[C@H]1CN1C(=O)C(=O)NC[C@@H]1Cc1ccc(O)cc1)N1C[C@H](Cc2ccccc2)N(CC2CCCCCC2)C(=O)C1=O,1,28,i,/,/,/,
COc1ccc(CCNC(=O)c2cc3ccccn3n2)cc1,-1,/,/,/,/,/,
COc1ccc(C(=O)CC(=O)c2ccc(OC)cc2)cc1,-4,10,i,-15,/,/,
COc1ccccc1CNC(=O)N1CCN(Cc2nc3ccccc3c(=O)[nH]2)CC1,0,/,/,/,/,/,
CCN(CC)C(=O)c1ccc2c(c1)nnn2C,16*,-14,i,4,0,0,
Cc1ccccc1N1C(=O)c2cccc3c(N(C)CCO)ccc(c23)C1=O,13*,-89,i,-20,9,10*,
O=C(NCCc1ccccc1)c1ccc(NC(=O)C2CCC2)cc1,0,-4,i,-9,/,/,
COc1ccc2oc(C)c(C(N)=O)c2c1,0,-6,i,-15,/,/,
COc1ccc(/C=C/C(=O)NC2=NCCS2)cc1OC,15*,-6,/,-20,48*,47*,
Cc1ccc(-c2cc(C(=O)NCCN3CCOCC3)c3ccccc3n2)o1,49*,-4,/,1,49*,66*,
Nc1ccc2nn(-c3ccc(F)cc3)nc2c1,45*,-2,/,-14,66*,77*,
CCOc1nc(N=C(N)N)nc2c(C)cccc12,21*,-14,/,0,12,17*,
COc1ccc2c(c1)c1ncn(CC3CCCO3)c(=O)c1n2C (stereo unspecified),13*,-4,/,3,3,4,
CCOC(=O)NN1C(=O)c2ccccc2NC1c1cccs1 (stereo unspecified),14*,-5,/,1,16*,15*,
SMILES,proKLK7 act,FAS-TE inh,Neddyl block,PfG6PD inh,proKLK7 act conf,EDANS interfere,others
O=C(COC(=O)c1cc([N+](=O)[O-])ccc1N1CCOCC1)NC1CCS(=O)(=O)C1 (stereo unspecified),0,16,i,-1,/,/,
COc1ccc(N2CCN(S(=O)(=O)c3ccc(-c4cnc(C5CC5)o4)cc3)CC2)cc1,/,28,i,-5,/,/,
CC1CN(C(=O)COC(=O)c2cc3ccccc3cc2O)CC(C)O1 (stereo unspecified),14*,5,i,21,17*,17*,
COc1ccccc1-c1cnc(C(O)c2ccc(C(C)(C)C)cc2)[nH]1 (stereo unspecified),1,10,i,/,/,/,
Cc1ccc2nc(NC(=O)c3ccc4ncsc4c3)sc2c1,15*,1,i,32,15*,6.8*,EDANS interf=i
CC1CCN(C(=O)c2cc3c(=O)n4ccccc4nc3s2)CC1,23*,2,/,-1,23*,26*,
CSCCC(C(=O)NC1CCCC1)n1c(C2CCCC2)nc2ccccc21 (stereo unspecified),0,/,i,/,/,/,
CCN(CC)CCNC(=O)c1cc(-c2ccco2)nc2ccccc12,60*,-5,/,21,57*,73*,
Nc1ncc(-c2ccccc2)n1CC1CCCO1 (stereo unspecified),0,-14,i,-16,/,/,
Cc1cc(=O)oc2c(CN3CCC(C)CC3)c(O)c(Cl)cc12,70*,-3,/,16,65*,66*,
O=C(CSc1ccccc1)NC1CCCCN(Cc2cccc(Cl)c2)C1=O (stereo unspecified),0,/,/,/,/,/,
COc1cc2c(cc1OC)C1CCN3C(=O)CCC3N1CC2 (stereo unspecified),20*,-7,i,26,24*,19*,EDANS interf=i
COc1ccc(Cn2cc(CN3[C@H](CC(C)C)COc4cc(Br)ccc4S3(=O)=O)nn2)cc1,-1,/,/,/,/,/,
CCOC(=O)c1cc(-c2cccs2)nc2onc(C)c12,18*,2,/,1,-166,-157,
CCC(C)NC(=O)CN1C(=O)C2CCCCN2C(=O)c2ccccc21 (stereo unspecified),1,/,/,/,/,/,
COc1ccc(S(=O)(=O)Nc2nc3ccccc3nc2NCC2CCCO2)cc1 (stereo unspecified),5,0,i,-17,/,/,
Cc1ccc(N=Nc2cc(C)ccc2O)c(C)c1,0,14,i,17,/,/,
COc1ccc(-c2cc(C(F)F)n3ncc(C(=O)N4CCSCC4)c3n2)cc1,-101,4,/,-8,/,/,
COc1ccc(-c2csc(NC(=O)c3ccc(S(=O)(=O)N4CCc5ccccc5C4)cc3)n2)c(OC)c1,55*,37,i,-24,59*,79*,
N#Cc1nc(-c2ccc(F)cc2)oc1NCCN1CCOCC1,7,-1,/,-7,/,/,
Cc1ccc(N=C2C(=O)Nc3ccccc32)cc1,0,-2,i,11,/,/,
COc1ccc(NC(=O)c2ccc(NC(=O)CSc3nc(N)cc(=O)[nH]3)cc2)cc1,23*,-3,/,6,17*,14*,EDANS interf=i
O=C(c1nc2nc(-c3cccs3)cc(C(F)(F)F)n2n1)N1CCN(Cc2ccccc2)CC1,26*,-4,/,10,-5,-9,
